An excerpt weighted towards active compounds, which were near 2.8% of everything screened.
POLB inh: blocks human DNA polymerase beta activity | Potency, µM (series often up to 114 µM), inactives show top-dose activity change, negative = inhibition, most hits filed as inhibitors | Pol beta primer extension/strand displacement, fluorescence kinetic | AID 485314 | 340,000 tested, 1.3% active | P06746; also: potency is read from the fitted curve at half-maximal effect; % is scaled to controls: 0 for no effect and ±100 for the full control effect
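Human Pol beta at 10 nM; strand-displacement substrate 50 nM final. Compound exposure 15 min at room temperature before start, reaction 10 min at room temperature.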
WRN helicase inh: blocks human WRN helicase; WRN helicase unwinding, fluorescent forked duplex, kinetic; AID 651768; Potency, µM (doses to about 114 µM), for the others: at the top dose activity change, negative = inhibition, hits mostly inhibitors; 360,000 tested, 0.46% active; also: potency is read from the fitted curve at half-maximal effect; % is scaled to controls: 0 for no effect and ±100 for the full control effect; nearly all actives have a fitted effect of over 55% in size
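Kinetic red-fluorescence monitoring (525/598 nm) tracks WRN helicase activity after 100 nM fluorophore-quencher forked duplex and 2 mM ATP are added to 20 nM enzyme pretreated 15 min at room temperature with compound.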
Pol eta inh-1: DNA polymerase eta (human) inhibition. Q9Y253. recombinant Pol eta, fluorescent DNA replication assay. Potency, µM (titrated, usually from 114 µM), for the others: at the highest dose activity change, negative = inhibition, usual class: inhibitors. 390,000 tested, 1.2% active; also: potency is read from the fitted curve at half-maximal effect; % is scaled to controls: 0 for no effect and ±100 for the full control effect
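Pol eta at 10 nM preincubated with compounds 15 min at room temperature; reaction started with fluorescent substrate (50 nM final) and read kinetically at 0 and 10 min.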
PI5P4Ka inh: blocks human PI5P4K alpha kinase activity; 330,000 tested, 1.2% active; max response, %; P48426; PI5P4Kalpha enzyme, ADP-Glo luminescence, 60 min; active compounds read low; AID 652105; active = max response of -50% or lower; inconclusive = between -30% and -50%; inactive = -30% or higher; also: value at the top dose of about 77 µM; % is scaled to controls: 0 for no effect and ±100 for the full control effect
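Single end-point luminescence (ADP-Glo) quantified ADP from PI5P4Kalpha turnover; ATP 5 microM final, 1 h at RT, 0.1% CHAPS and 0.28 mM EGTA in HEPES pH 7.4.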
POLI inh: inhibitors of human DNA polymerase iota; 390,000 tested, 1% active; Q9UNA4; Pol iota fluorescent replication assay, 10 min; Potency, µM (doses to about 115 µM), inactives show at the highest dose activity, negative = inhibition, most hits filed as inhibitors; also: potency is read from the fitted curve at half-maximal effect
Target sequence (Q9UNA4 whole entry, looked up): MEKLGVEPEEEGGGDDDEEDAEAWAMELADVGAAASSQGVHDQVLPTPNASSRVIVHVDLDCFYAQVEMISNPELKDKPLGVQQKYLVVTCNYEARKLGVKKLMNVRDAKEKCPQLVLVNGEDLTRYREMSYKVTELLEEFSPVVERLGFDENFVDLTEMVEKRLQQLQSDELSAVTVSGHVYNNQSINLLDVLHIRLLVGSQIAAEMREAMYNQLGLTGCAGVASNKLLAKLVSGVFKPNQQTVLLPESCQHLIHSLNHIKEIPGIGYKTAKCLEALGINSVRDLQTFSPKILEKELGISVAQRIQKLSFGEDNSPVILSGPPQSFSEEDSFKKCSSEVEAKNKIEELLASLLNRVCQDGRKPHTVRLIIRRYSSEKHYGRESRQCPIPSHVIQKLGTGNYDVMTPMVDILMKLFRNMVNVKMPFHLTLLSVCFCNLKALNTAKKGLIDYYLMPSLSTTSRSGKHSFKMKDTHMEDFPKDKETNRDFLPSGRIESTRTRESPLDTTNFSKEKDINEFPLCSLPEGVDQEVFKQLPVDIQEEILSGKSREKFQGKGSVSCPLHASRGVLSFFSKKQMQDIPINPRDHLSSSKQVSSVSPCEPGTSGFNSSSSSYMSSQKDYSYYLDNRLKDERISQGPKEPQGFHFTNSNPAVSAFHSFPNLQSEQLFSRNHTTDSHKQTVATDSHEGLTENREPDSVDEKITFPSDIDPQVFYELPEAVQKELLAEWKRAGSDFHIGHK
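Fluorescent replication assay read twice, at 0 min and 10 min after adding 50 nM (final) substrate. Enzyme (10 nM) and compounds were first incubated 15 min at room temperature; enzyme-free buffer wells were negative controls.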
Pol kappa inh-1: inhibitors of human DNA polymerase kappa. AID 588579. Potency, µM (titrated, usually from 107 µM), inactives show at the highest dose activity, negative = inhibition, hits mostly inhibitors. purified Pol kappa, fluorescent DNA synthesis assay, 10 min. Q9UBT6. 400,000 tested, 0.53% active; also: potency is read from the fitted curve at half-maximal effect; % is scaled to controls: 0 for no effect and ±100 for the full control effect
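Inhibition of 10 nM Pol kappa is measured by a fluorescent read-out at 0 and 10 min following addition of 50 nM substrate (final), with a 15-min room-temperature compound preincubation.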
Pol kappa inh-2: Pol kappa (human) inhibition, cherry-pick confirmation; 920 tested, 76% active; shares compounds with Pol eta inh-1; purified Pol-kappa, fluorescent strand-displacement substrate; Potency, µM, usual class: inhibitors; also: potency is read from the fitted curve at half-maximal effect
Pol eta inh-2: Pol eta (human) inhibition, cherry-pick confirmation. shares compounds with Pol eta inh-1. Pol eta primer extension, TAMRA/BHQ fluorescence, 10 min. Potency, µM, usual class: inhibitors. 2,600 tested, 64% active. AID 720502; also: potency is read from the fitted curve at half-maximal effect
* marks the source's active call; other numbers are inactive results; ? = inconclusive; nt = no result given; ! = not confirmed by another sample; [ ] = another dose, or the depositor's remark. Unless noted, calls follow the shape of the dose curve; as a rule, active = well fitted curve in the direction sought with a large enough effect; inconclusive = small, poorly fitted or top-dose-only effect, or another doubt; inactive = no such curve, though single readings can be large; an effect the other way counts as inactive or inconclusive.

SMILES | POLB inh | WRN helicase inh | Pol eta inh-1 | PI5P4Ka inh | POLI inh | Pol kappa inh-1 | Pol eta inh-2 | others
COc1ccc(CNc2ncncc2-c2ccoc2)c(OC)c1 | nt | nt | nt | nt | nt | -6%[60.1 µM] | nt
CON=C(C(=O)NC1C(=O)N2C(C(=O)O)=C(CSc3nc(=O)c(=O)[nH]n3C)CSC12)c1csc(N)n1 (stereo unspecified) | nt | -27% | 32µM* | -12 | ? | 40µM* | 30* | Pol kappa inh-2=21*
COc1cc(NS(=O)(=O)c2ccc(NC(=S)NC(=O)c3sc4ccccc4c3Cl)cc2)nc(OC)n1 | 29% | -36% | -11% | -27 | 20% | -5% | nt
COC(=O)c1ccccc1NC(=O)c1cnn2c1NC(=C1CC1)C=C2C(F)F | nt | nt | nt | nt | 18% | 3% | nt
Cc1oc(C(=O)O)cc1COc1ccc2c3c(c(=O)oc2c1)CCC3 | 35µM* | -17%[57.1 µM] | 18µM* | 1 | -19% | ? | ?
O=C(CCS(=O)(=O)c1ccc(Br)cc1)Nc1cc(F)ccc1F | 18µM* | -21%[57.1 µM] | ? | -15 | -6% | ? | nt | Pol kappa inh-2=42*
S=c1[nH]c2ncccc2o1 | 2% | 5% | -13% | nt | -18% | -12% | nt
O=C(CNc1ccc2ccccc2c1)N/N=C/c1ccc(C(=O)O)cc1 | 10% | -15% | 1% | 8 | ? | ? | nt
O=C1Nc2ccccc2Oc2cc(Oc3ccccc3)ccc21 | -42% | nt | nt | nt | 79µM* | ? | ?
Cc1ccc(C(=O)n2nc(C)c(S(=O)(=O)N3CCOCC3)c2C)cc1 | 16% | nt | -11% | nt | 5% | -7%[60.1 µM] | nt
O=C(O)c1ccc(Cl)c(S(=O)(=O)Nc2ccc3cn[nH]c3c2)c1 | 22µM* | -14% | 18µM* | -21 | ? | ? | ?
Cc1noc(C)c1CSCC(=O)Nc1cc(S(=O)(=O)N2CCOCC2)ccc1OC(C)C | nt | 7% | -13% | 4 | 18% | -8% | nt
Cc1noc(NS(=O)(=O)c2ccc(NC(=O)CSc3nnc4c(n3)[nH]c3ccccc34)cc2)c1C | ? | 89µM* | 25µM* | -6 | ? | ? | 24*
COc1ccc(/C=N/Nc2nc(C(=O)O)cs2)cc1 | ? | -14% | 32µM* | -63* | 20µM* | ? | ?
O=C(Nc1ccc(S(=O)(=O)Nc2nccs2)cc1)c1ccncc1 | nt | 10%[57.1 µM] | nt | 1 | nt | nt | nt
Cn1nnnc1SCC1=C(C(=O)O)N2C(=O)C(NC(=O)C3CC3c3ccccc3)C2SC1 (stereo unspecified) | 32µM* | ? | 14µM* | -1 | 14µM* | ? | 48* | Pol kappa inh-2=67*
Cc1cc(-c2n[nH]c(=S)n2/N=C/C=C/c2ccco2)n[nH]1 | 40µM* | ? | 45µM* | ? | 18µM* | 89µM* | ?
Cc1cccc(Cn2c(C)c(C)c3cc(C(=O)NCc4ccco4)ccc32)c1 | ? | nt | 79µM* | nt | -10% | -15% | ?
CC(C)CN1CCC1(C)C(=O)Nc1cc(-c2ccccc2)nn1C (stereo unspecified) | nt | 7%[57.1 µM] | nt | -4 | nt | nt | nt
COc1cc(/C=C2\C(C)=C(C#N)c3nc(N)c(C#N)c(C)c32)ccc1OCC(=O)O | 2% | -15% | 22µM* | -14 | -25% | -35% | 38*
CCc1cccc(NC(=O)CCS(=O)(=O)c2ccc(Br)cc2)c1 | 7.1µM* | ? | 25µM* | -13 | -2% | 0% | 85* | Pol kappa inh-2=42*
O=C(O)c1ccc(-n2c(-c3cc(-c4ccco4)[nH]n3)n[nH]c2=S)cc1 | ? | ? | 10µM* | ? | ? | ? | 30*
Cc1[nH]c2ccccc2c1/C=N/Nc1cccc(C(=O)O)c1 | ? | -12% | 56µM* | -28 | ? | ? | ?
C#Cc1ccc([C@@H]2C=C(C(=O)O)O[C@H](OCC)[C@H]2CCCO)cc1 | nt | -36%[57.1 µM] | 7.9µM* | 0 | ? | 50µM* | 30* | Pol kappa inh-2=4.7*
C[C@H](NC(=O)[C@@H]1CCCN1C(=O)[C@@H]1CCCN1C(=O)c1cccc2ccccc12)c1ccccc1 | nt | -4% | nt | 1 | nt | nt | nt
SMILES | POLB inh | WRN helicase inh | Pol eta inh-1 | PI5P4Ka inh | POLI inh | Pol kappa inh-1 | Pol eta inh-2 | others
CC(=O)c1ccc(S(=O)(=O)N(CCCO)Cc2cc3cc(C)ccc3[nH]c2=O)cc1 | 40µM* | -11% | 50µM* | 0 | ? | -26% | 60*
CCOC(=O)c1c(C)oc(=O)c(CC)c1O | nt | -7% | -9% | 4 | nt | nt | nt
Cc1ccc(C2NC(=S)NC3=C2C(=O)CCC3)cc1 (stereo unspecified) | -19% | -14% | -11% | 3 | 58% | 2% | nt
O=C(CSc1ncn(-c2ccccc2)n1)Nc1nc2c(s1)CCCC2 | 32µM* | -26%[57.1 µM] | 50µM* | nt | 25µM* | 0% | ?
CCSC1=NSC2=NC(=O)/C(=C\c3coc4ccccc4c3=O)C(=N)N12 | 28µM* | ? | 20µM* | -59* | ? | -19% | nt | Pol kappa inh-2=?
O=c1c2oc3ccccc3c2n(Cc2cccc(Cl)c2)c(=O)n1Cc1ccco1 | 2% | nt | 1% | nt | -5% | ? | nt
CCC1CCCCN1C(=O)c1c[nH]c2ccc(S(=O)(=O)Nc3cccc(OC)c3)cc2c1=O (stereo unspecified) | ? | nt | 89µM* | nt | ? | -13%[60.1 µM] | ?
O=C(c1ccc2c(c1)N(Cc1ccccc1)C(=O)c1ccccc1S2(=O)=O)N1CCN(c2ccccc2)CC1 | 2% | nt | nt | nt | 1% | -10% | nt
Cc1ccc(NC(=S)NC(=O)Cc2ccccc2)c(O)c1 | -15% | -1% | -23% | -2 | 149% | -13% | nt
COc1ccc(N2C(=O)C3CC=C(Cl)CC3C2=O)cc1 (stereo unspecified) | 0% | -28% | -8% | nt | ? | -9% | nt
CC1=CC2=NC(=O)/C(=C\c3cc(C)n(-c4ccc(F)cc4)c3C)C(=N)N2O1 | 2% | -2% | -7% | -6 | 18% | -7% | nt
CC(=O)c1ccc(NC(=O)Cn2nc(C(F)(F)F)c3c2CCCC3)cc1 | 0% | nt | ? | nt | -4% | -20% | nt
N=C1/C(=C/c2ccc(OCc3ccccc3)cc2)C(=O)N=C2SC(CC(=O)N3CCOCC3)=NN12 | -11% | -20% | ? | ? | ? | 89µM* | ?
COC(=O)c1sc(C(F)(F)F)c(-c2ccccc2)c1S(=O)(=O)N1CCOCC1 | nt | -21% | -18% | 0 | 138% | -5% | nt
